HCMV inh: human cytomegalovirus inhibition; AID 1259415; 4.5% of 410,000 active; HFF cells, HCMV-luciferase reporter, 72 h; stronger effect = lower value; activity change, negative = inhibition, % at 57.5 µM; in the data active = activity change below about -60%; inconclusive = no clear call, values can overlap the other calls; inactive = above about -39%
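Two compound doses tested in HFFs infected with HCMV-luciferase, MOI 1 PFU/cell, 72 h at 37C. Lysate luminescence read with OneGlo; data normalized against buffer-only and 10uM Salinomycin inhibitor controls.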
Vaccinia Venus: vaccinia inhibition (Venus reporter); Vaccinia virus Venus reporter expression, fluorescence; Potency, µM (top dose mostly 36.5 µM), for inactives: top-dose activity change, negative = inhibition, actives largely listed as inhibitors; 0.46% of 330,000 active; calls by dose curve; tested in A549 cells; also: potency is read from the fitted curve at half-maximal effect; nearly all actives have a fitted effect of over 30% in size
Marburg entry inh: Marburg virus entry inhibition. 1.8% of 300,000 active. Marburg virus pseudotyped entry inhibition, cell reporter. Potency, µM (top dose mostly 37.8 µM), for the others: at the highest dose activity change, negative = inhibition, most hits filed as inhibitors. AID 540276; calls by dose curve; tested in HEK293 cells; also: potency is read from the fitted curve at half-maximal effect
Vaccinia mCherry: inhibitors of vaccinia virus infection (mCherry reporter signal). Potency, µM (top dose mostly 36.5 µM), inactives show at the top dose activity change, negative = inhibition, usual class: inhibitors. 0.63% of 310,000 active. AID 720579. Vaccinia virus mCherry reporter infection, fluorescence; calls by dose curve; tested in A549 cells; also: potency is read from the fitted curve at half-maximal effect; nearly all actives have a fitted effect of over 35% in size
FMDV antiviral: antivirals against foot and mouth disease virus | FMDV antiviral cell-based qHTS | Potency, µM (series often up to 57.9 µM), for the others: top-dose activity change, negative = inhibition, most hits filed as inhibitors | 1.2% of 410,000 active | AID 1159524; calls by dose curve; tested in HEK293T cells; also: read-out not given here; potency is read from the fitted curve at half-maximal effect; nearly all actives have a fitted effect of over 45% in size
Lassa entry inh: Lassa virus entry inhibition | Lassa virus pseudotype entry inhibition, cell reporter | 1.2% of 300,000 active | Potency, µM (doses to about 37.9 µM), for the others: at the top dose activity change, negative = inhibition, usual class: inhibitors; calls by dose curve; tested in HEK293 cells; also: potency is read from the fitted curve at half-maximal effect; nearly all actives have a fitted effect of over 50% in size
The depositor's hits bear a star; i = inactive; ? = inconclusive; nt = no result given; ! = not active in a repeat; [ ] = another dose, or the depositor's remark. Compounds with a hit are over-represented: about 6.5% of the library has one in this group of screens. % is scaled to controls: 0 for no effect and ±100 for the full control effect.

SMILES | HCMV inh | Vaccinia Venus | Marburg entry inh | Vaccinia mCherry | FMDV antiviral | Lassa entry inh
C#CC(C)(C)NS(=O)(=O)c1cc(-c2nnc(Nc3ccc(C)cc3)c3ccccc23)ccc1C | -87* | ? | ? | ? | 32% | ?
COc1ccccc1C(=O)Nc1c(C(=O)N(CCN(C)C)Cc2ccco2)oc2ccccc12 | -82*! | -15% | nt | -22% | ? | 29%[46.1 µM]
CC(C)CN(C(=O)COC(=O)c1ccc2c(c1)NC(=O)CS2)C1CCS(=O)(=O)C1 (stereo not given) | -84* | -14% | -5% | nt | -5% | 1%
CC1=Nc2cc(C(=O)NCCc3ccc(Cl)cc3)ccc2Sc2ccc(C)cc21 | -65* | ? | 7.9µM* | ? | -2% | ?
O=C(NCC1CC1)Nc1ccc(Cl)cc1 | -95* | nt | nt | nt | 64% | nt
CC(=O)c1c(C)[nH]c(C(=O)NCCc2cccc(C)c2)c1C | 89 | ? | -29% | ? | 3% | -25%
C(=C\c1ccnc2ccccc12)/c1ccc(N(Cc2ccccc2)Cc2ccccc2)cc1 | nt | 10% | nt | -13% | nt | nt
Oc1ccc(C[C@@H]2CNCCN2CCc2cc(C(F)(F)F)cc(C(F)(F)F)c2)cc1 | 12 | 10µM* | nt | 14µM* | 0% | nt
COc1ccc([N+](=O)[O-])cc1NC(=O)C(C)N(C)Cc1ccc(Br)cc1 (stereo not given) | ? | -3% | -21% | -9% | ? | -3%
CN(Cc1ccc(Cl)s1)C(=O)CCl | 135 | -25% | ? | -16% | 11µM* | 11µM*
CN(C)c1ccc(/C=C/c2ccnc3ccccc23)c(N)c1 | nt | -14% | nt | -24% | nt | nt
Cc1nn(-c2ccccc2)c(Cl)c1C(=O)NC1CCCCC1 | 9 | -22% | -2%[46.1 µM] | -16% | 10% | -13%
CC#CCN1c2ccccc2[C@]23CCC(=O)N(CCCOC(C)C)C2=NC(C(=O)OC)=C(C(=O)OC)[C@H]13 | nt | nt | -12%[14.2 µM] | nt | nt | nt
COC1=C[C@H](C(=O)NCCOC(C)=O)[C@H](C)[C@@H](c2ccccc2)CC1=O | nt | nt | -39%[14.2 µM] | nt | nt | nt
COCc1cc2cc3c(cc2c2c(C(=O)OC)c(C(=O)OC)c(C(=O)OC(C)(C)C)n12)OCO3 | nt | nt | -27%[14.2 µM] | nt | nt | ?
COc1cc2c3c(c1)C(C)=CC(C)(C)N3C(=O)C2=O | -85* | 0% | ? | -22% | 30% | 3%
COc1ccc(O)c(/C=N/NC(=O)c2cccc(N3CCCC3=O)c2)c1 | 54 | -16% | ? | 2.5µM* | 23% | ?
Cc1cccc(N2CCN(C(=O)c3cc4c(=O)n(C)c5ccccc5c4n3C)CC2)c1C | ? | -24% | nt | ? | 32µM* | nt
Nc1ccn(C2OC(COC(=O)C34CC5CC(CC(C5)C3)C4)C(O)C2O)c(=O)n1 (stereo not given) | -97* | ? | -8% | 0.32µM* | -12% | 4%
CC(C)(C)c1ccc(-c2cn(-c3ccc(Br)cc3)c3[n+]2CCCS3)cc1 | -98* | -6% | ? | i | ? | ?
CC1(C)O[C@@H](C(O)(c2cc(C(F)(F)F)cc(C(F)(F)F)c2)c2cc(C(F)(F)F)cc(C(F)(F)F)c2)[C@H](C(O)(c2cc(C(F)(F)F)cc(C(F)(F)F)c2)c2cc(C(F)(F)F)cc(C(F)(F)F)c2)O1 | nt | nt | -9%[14.2 µM] | nt | nt | nt
O=C(CCCOc1ccc(Cl)cc1Cl)Nc1ccccc1C(=O)O | -27 | 23% | 3.2µM* | -1% | -14% | ?
COc1ccc(NC(=O)c2c(NCc3cccs3)sc3c2CCCCC3)c(OC)c1 | 0 | 0% | nt | -16% | 16% | -3%[46.1 µM]
COC(=O)[C@](C)(N)Cc1ccc(O)cc1 | nt | nt | 7% | nt | nt | nt
O=C(O)Cc1nn(Cc2ccc(Cl)cc2)c(=O)c2ccccc12 | -69* | 4% | ? | -4% | -8% | -10%
SMILES | HCMV inh | Vaccinia Venus | Marburg entry inh | Vaccinia mCherry | FMDV antiviral | Lassa entry inh
Cc1cc(N2CCN(C)CC2)nc2ccc(NC(=O)Nc3ccc(F)cc3F)cc12 | ? | -8% | nt | -10% | 35% | ?
CCOC(=O)c1c(C)[nH]c(C)c1C(=O)COC(=O)/C=C/c1cccc(Cl)c1 | -14 | -15% | -2% | i | -15% | -25%
CC(C)(C)OC(=O)[C@H](Cc1ccccc1)NC(=O)c1nc[nH]c1C(=O)N[C@@H](Cc1ccccc1)C(=O)OC(C)(C)C | -68* | ? | nt | ? | ? | nt
COc1cc(=O)n2c(c1C(=O)NCc1ccco1)CCN(Cc1cc3ccccc3[nH]1)CC2 | nt | -16% | nt | i | -11% | nt
Cc1ccc(/C=C2\SC(=S)N(CCC(=O)NNC(=O)c3ccccc3O)C2=O)cc1 | ? | 14% | -16%[46.1 µM] | i | -2% | 3%[46.1 µM]
CN1C(=O)C(C2(O)C(=O)N(Cc3ccccc3)c3ccccc32)c2ccccc21 (stereo not given) | -11 | nt | nt | nt | nt | nt
O=[N+]([O-])c1ccc2c(c1)ncn2-c1ccccc1 | -70* | -1% | 17% | -13% | -2% | ?
c1cc(-c2nc3ccccc3o2)nc(-c2nc3ccccc3o2)c1 | nt | nt | -6% | nt | nt | nt
CNC[C@H]1OCc2cnnn2CCCC(=O)N([C@@H](C)CO)C[C@@H]1C | -5 | nt | nt | nt | nt | nt
CCC(C)c1ccc(C(C)NC(=S)NC2CCCCC2)cc1 (stereo not given) | -73* | ? | ? | -19% | ? | ?
O=S(=O)(c1ccc(-c2cnc(C3CC3)o2)cc1)N1CCN(c2cccc(Cl)c2)CC1 | -7 | -20% | nt | -27% | ? | 3%[46.1 µM]
Cn1cnnc1SCC(=O)c1cc2ccccc2o1 | ? | nt | nt | nt | 14% | nt
Cc1cccc(NC(=O)C2CCN(c3nc4ccccc4[nH]3)CC2)c1C | 0 | -6% | nt | -6% | 7% | 5%[46.1 µM]
COc1ccccc1/C=C/C(=O)NC(=S)NCC1CCCO1 (stereo not given) | -62* | -9% | 4%[46.1 µM] | -7% | -24% | ?
CC(=O)Nc1ccc(/C=C/c2ccncc2)cc1 | nt | 8% | nt | -13% | nt | nt
CCOC(=O)c1c(NC(C)=O)c2c3c(sc2n1Cc1nc(-c2ccccc2Cl)oc1C)CCCC3 | -20 | -16% | -1%[46.1 µM] | -13% | 0% | nt
Cc1ccc(-n2nc3c(N4CCC(C(=O)N5CCC(C(N)=O)CC5)CC4)nnc(C)c3c2C)cc1 | -61* | nt | nt | nt | -24% | nt
COCCNc1ncnc2ccc(-c3cccc(OC)c3)cc12 | nt | nt | nt | nt | -3% | nt
CCOC(=O)c1c(NC(=O)C(C)Sc2cn(CCNC(=O)c3ccc(OC)c(OC)c3)c3ccccc23)sc2c1CCC2 (stereo not given) | -108* | -22% | ? | ? | -18% | 2%[46.1 µM]
CC(C)Cn1c(SCC#N)nc2ccccc2c1=O | -101* | -14% | -20% | -13% | 0% | 1%
COC(=O)c1ccc2nc(-c3ccco3)c(Cc3ccsc3)n2c1 | 85 | nt | nt | nt | nt | nt
COc1ccc(C(=O)c2sc3nc(C)cc(-c4cccs4)c3c2N)cc1 | -36 | ? | -5% | ? | -15% | 5%
C=C(CN(C)C)C(=O)c1ccc(C)cc1C | -77* | ? | ? | ? | -6% | ?
